In PMC5913336, “True equilibrium measurement of transcription factor-DNA binding affinities using automated polarization microscopy”:

These sequences were tested against T1, Br (Drosophila melanogaster, UniProt Q24206 697-775) (assay: FP; 33 mM phosphate pH 7.0, 90 mM NaCl, 0.01% Tween 20, 0.1 mM DTT, 0.5% agarose; room temperature). Details: tags: N-GST (pGEX-6P-1, kept); dsDNA, one strand shown.
T1 sequence: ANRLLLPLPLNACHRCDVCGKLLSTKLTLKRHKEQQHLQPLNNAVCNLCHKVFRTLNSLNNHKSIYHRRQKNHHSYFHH

Row | Sequence | binding signal
1 | CGAATTAGAAAAC | 1.68 Kd / Kd of best base at the position
2 | GGAATTAGAAATC | 1.02 Kd / Kd of best base at the position
3 | GGAATTAGAAAAT | 1.5 Kd / Kd of best base at the position
4 | GGAATTAGAAAAG | 1.23 Kd / Kd of best base at the position
5 | GGAATGAGAAAAC | > 1590 Kd / Kd of best base at the position
6 | GGAATAAGAAAAC | > 1590 Kd / Kd of best base at the position
7 | GGAATTACAAAAC | 109 Kd / Kd of best base at the position

What follows are sequences tested against T2, Hb (Drosophila melanogaster, UniProt P05084 225-364) in the same assay as above. Details: tags: N-GST (pGEX-6P-1, kept); dsDNA, one strand shown.
T2 sequence: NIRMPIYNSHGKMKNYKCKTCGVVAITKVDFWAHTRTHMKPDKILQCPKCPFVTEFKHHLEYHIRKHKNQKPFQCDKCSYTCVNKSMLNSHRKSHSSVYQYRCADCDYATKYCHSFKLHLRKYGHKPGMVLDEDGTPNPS

Row | Sequence | binding signal | Kd
8 | AGTTTTCTAGGC | 15 Kd / Kd of best base at the position | 
9 | AGTTTTTTAAGC | 1.31 Kd / Kd of best base at the position | 
10 | AGTTTTTTAGGT | 1.01 Kd / Kd of best base at the position | 
11 | GGTTTTTTAGGC | 1.46 Kd / Kd of best base at the position | 
12 | AGTTTATTAGGC | 11 Kd / Kd of best base at the position | 
13 | AGTTTTTTAGGG | 1.25 Kd / Kd of best base at the position | 
14 | AGTTTTTAAGGC | 9.25 Kd / Kd of best base at the position | 
15 | AGCTTTTTAGGC | 2.23 Kd / Kd of best base at the position | 
16 | AGTTTTTTAGGC |  | ~0.0125 µM
17 | AGTTTTTGAGGC | 8.32 Kd / Kd of best base at the position | 
18 | AGTTTTTTCGGC | 5.64 Kd / Kd of best base at the position | 
19 | AGTTTTTCAGGC | 10.3 Kd / Kd of best base at the position | 
20 | AATTTTTTAGGC | 1.04 Kd / Kd of best base at the position | 
21 | ATTTTTTTAGGC | 1.03 Kd / Kd of best base at the position | 
22 | AGTTTTTTAGCC | 1.11 Kd / Kd of best base at the position | 
23 | AGTTTGTTAGGC | 11.9 Kd / Kd of best base at the position | 

Row | Sequence | binding signal | Kd
24 | AGTTTTTTAGTC | 1.14 Kd / Kd of best base at the position | 
25 | AGTTATTTAGGC | 10.2 Kd / Kd of best base at the position | 
26 | TGTTTTTTAGGC | 1.1 Kd / Kd of best base at the position | 
27 | AGTTTTTTAGAC | 1.59 Kd / Kd of best base at the position | 
28 | AGGTTTTTAGGC | 1.26 Kd / Kd of best base at the position | 
29 | AGTTTTGTAGGC | 9.72 Kd / Kd of best base at the position | 
30 | AGTTTCTTAGGC | 9.31 Kd / Kd of best base at the position | 
31 | CGTTTTTTAGGC | 1.23 Kd / Kd of best base at the position | 
32 | AGTGTTTTAGGC | 6.19 Kd / Kd of best base at the position | 
33 | AGTCTTTTAGGC | 8.66 Kd / Kd of best base at the position | 
34 | AGTTTTTTATGC | 1.04 Kd / Kd of best base at the position | 
35 | AGTTTTTTTGGC | 6.04 Kd / Kd of best base at the position | 
36 | AGTTTTTTACGC | 1.61 Kd / Kd of best base at the position | 
37 | AGTTCTTTAGGC | 13.1 Kd / Kd of best base at the position | 
38 | AGTTGTTTAGGC | 9.25 Kd / Kd of best base at the position | 
39 | AGTTTTATAGGC | 9.8 Kd / Kd of best base at the position | 
